From the supplement of paper PMC6089552
Among all 3,200 compounds or so, about 300 (9.4%) showed activity. This excerpt belongs to a sample that is enriched for actives. A number with no mark means an inactive call.

System: A673/TR/shEF
Experiment: cell viability (LOESS-normalised, relative to median of negative controls) (log2 ratio); higher = more viable cells (less compound effect), active = hit call of the paper (over 3 MAD below the median)
Details: treatment time: 72 h
Procedure, shortened: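 A673/TR/shEF Ewing sarcoma cells (1,500 per well, 384-well plates) were grown with or without doxycycline to induce EWS-FLI1 shRNA knockdown, starting 24 h before compounds. Library compounds at two or more concentrations, with DMSO controls, were added for three days. Cell viability was read by CellTiter-Glo luminescence on an Envision reader, then LOESS-corrected per plate, divided by the median of negative controls and log2-transformed. Hits were wells at least three median absolute deviations from the median of all screened wells.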

[1] = 0.25 µM, library screen: screen1, EWS-FLI1 expression: high (no doxycycline)
[2] = 0.25 µM, library screen: screen1, EWS-FLI1 expression: low (doxycycline-induced shRNA knockdown)
[3] = 2.5 µM, library screen: screen1, EWS-FLI1 expression: high (no doxycycline)
[4] = 2.5 µM, library screen: screen1, EWS-FLI1 expression: low (doxycycline-induced shRNA knockdown)
[5] = 0.25 µM, library screen: screen2, EWS-FLI1 expression: high (no doxycycline)
[6] = 0.25 µM, library screen: screen2, EWS-FLI1 expression: low (doxycycline-induced shRNA knockdown)
[7] = 2.5 µM, library screen: screen2, EWS-FLI1 expression: high (no doxycycline)
[8] = 2.5 µM, library screen: screen2, EWS-FLI1 expression: low (doxycycline-induced shRNA knockdown)

Cc1c(N)nc([C@H](CC(N)=O)NC[C@H](N)C(N)=O)nc1C(=O)N[C@H](C(=O)N[C@H](C)[C@@H](O)[C@H](C)C(=O)N[C@H](C(=O)NCCc1nc(-c2nc(C(=O)NCCC[S+](C)C)cs2)cs1)[C@@H](C)O)[C@@H](OC1OC(CO)C(O)C(O)C1OC1OC(CO)C(O)C(OC(N)=O)C1O)c1cnc[nH]1 (some centres undefined)
cell viability (log2) [1]: 0.091
cell viability (log2) [2]: 0.105
cell viability (log2) [3]: 0.125
cell viability (log2) [4]: 0.052

C[C@]12CC[C@@H](O)C[C@@H]1CC[C@@H]1[C@@H]2CC[C@]2(C)C(=O)CC[C@@H]12
cell viability (log2) [1]: -0.00242
cell viability (log2) [2]: -0.00815
cell viability (log2) [5]: 0.137
cell viability (log2) [6]: 0.0672
cell viability (log2) [3]: 0.0414
cell viability (log2) [4]: 0.0708
cell viability (log2) [7]: 0.202
cell viability (log2) [8]: 0.0943

C[C@]12CC[C@H](O)C[C@@H]1CC[C@@H]1[C@@H]2CC[C@]2(C)C(=O)CC[C@@H]12
cell viability (log2) [1]: 0.113
cell viability (log2) [2]: 0.0515
cell viability (log2) [3]: 0.101
cell viability (log2) [4]: 0.0566

C[C@]12CC[C@H](O)C[C@H]1CC[C@@H]1[C@@H]2C[C@@H](O)[C@]2(C)[C@@H](C3=CC(=O)OC3)CC[C@]12O
cell viability (log2) [1]: 0.0425
cell viability (log2) [2]: -0.036
cell viability (log2) [3]: -0.488 (active)
cell viability (log2) [4]: -0.691 (active)

C[C@]12CC[C@H](O)C[C@@H]1CC[C@@H]1[C@@H]2CC[C@]2(C)[C@@H](O)CC[C@@H]12
cell viability (log2) [1]: 0.128
cell viability (log2) [2]: 0.00375
cell viability (log2) [3]: 0.117
cell viability (log2) [4]: 0.154

C[C@]12CCC3C(CC[C@H]4C[C@H](O)CC[C@]34C)C1CC[C@@H]2O (some centres undefined)
cell viability (log2) [1]: 0.158
cell viability (log2) [2]: 0.216
cell viability (log2) [3]: 0.201
cell viability (log2) [4]: 0.106

C[C@]12CC[C@H](O)C[C@H]1CC[C@@H]1[C@@H]2[C@H](O)C[C@]2(C)[C@@H](C3=CC(=O)OC3)CC[C@]12O
cell viability (log2) [1]: 0.0899
cell viability (log2) [2]: -0.0779
cell viability (log2) [3]: -0.259 (active)
cell viability (log2) [4]: -0.409 (active)

CN1C2C[C@H](OC(=O)[C@H](CO)c3ccccc3)CC1[C@@H](O)C2 (some centres undefined)
cell viability (log2) [1]: 0.0376
cell viability (log2) [2]: 0.0137
cell viability (log2) [3]: 0.116
cell viability (log2) [4]: 0.0715

C=C1C2CC[C@@]3(C)[C@H](c4ccoc4)OC(=O)C[C@]13O[C@H]1CC(=O)C(C)(C)[C@H](C(OC(C)=O)C(=O)OC)[C@@]21C (some centres undefined)
cell viability (log2) [1]: 0.0428
cell viability (log2) [2]: 0.0583
cell viability (log2) [3]: 0.106
cell viability (log2) [4]: 0.119

CN1C2CCC1CC(OC(c1ccccc1)c1ccccc1N)C2 (centres undefined)
cell viability (log2) [1]: 0.0792
cell viability (log2) [2]: 0.0013
cell viability (log2) [5]: 0.13
cell viability (log2) [6]: 0.107
cell viability (log2) [3]: 0.094
cell viability (log2) [4]: -0.0817
cell viability (log2) [7]: 0.165
cell viability (log2) [8]: 0.125

C[C@@H]1C(=O)O[C@H]2[C@H]1CC[C@@]1(C)C=CC(=O)[C@@]3(C)O[C@@]213
cell viability (log2) [1]: -0.0341
cell viability (log2) [2]: 0.0137
cell viability (log2) [3]: 0.0354
cell viability (log2) [4]: 0.0553

COP(N)(=O)SC (centres undefined)
cell viability (log2) [1]: 0.148
cell viability (log2) [2]: 0.0387
cell viability (log2) [3]: 0.151
cell viability (log2) [4]: 0.112

COc1cc(C(O)CN)ccc1O (centres undefined)
cell viability (log2) [5]: 0.137
cell viability (log2) [6]: 0.137
cell viability (log2) [7]: 0.0316
cell viability (log2) [8]: 0.00185

c1ccc(N=Nc2ccccc2)cc1
cell viability (log2) [1]: 0.0795
cell viability (log2) [2]: 0.0179
cell viability (log2) [3]: 0.0868
cell viability (log2) [4]: 0.083

NC(=NCCCC(N)C(=O)O)N[N+](=O)[O-] (centres undefined)
cell viability (log2) [1]: 0.0461
cell viability (log2) [2]: 0.0355
cell viability (log2) [5]: 0.174
cell viability (log2) [6]: -0.00505
cell viability (log2) [3]: 0.0987
cell viability (log2) [4]: 0.0962
cell viability (log2) [7]: 0.128
cell viability (log2) [8]: 0.0828

CN1C[C@@H](CO)C=C2c3cccc4[nH]cc(c34)C[C@@H]21
cell viability (log2) [1]: 0.0549
cell viability (log2) [2]: 0.11
cell viability (log2) [3]: 0.076
cell viability (log2) [4]: 0.0565

NC(=O)CN1CC(O)CC1=O (centres undefined)
cell viability (log2) [5]: 0.159
cell viability (log2) [6]: 0.0927
cell viability (log2) [7]: 0.0479
cell viability (log2) [8]: 0.0838

CC[C@@H]1/C=C/C=C/C[C@H](C)[C@@H](O)[C@](C)(O)C(=O)[C@H](C)[C@@H](O)[C@H](C)C(=O)[C@H](C)[C@@H](O)[C@H](C)/C=C/C(=O)O[C@H]2[C@@H](C)[C@@H](CC1)O[C@@]1(CC[C@@H](C)[C@@H](C[C@H](C)O)O1)[C@@H]2C
cell viability (log2) [5]: -0.731 (active)
cell viability (log2) [6]: -0.205 (active)
cell viability (log2) [7]: -0.713 (active)
cell viability (log2) [8]: -0.154 (active)
